For 31 compounds, AC50 and outcome results are on record in PubChem BioAssay (EPA / NIEHS).

Molecules are shown by their SMILES. Several values for one entry are separate records, joined by “and”; a condition that tells them apart may be missing. Equal values may be shown once. Results filed as inconclusive are left out. Activity calls are given as the source filed them. Rule for the calls, unless noted: active = hit-call score of the fitted dose curve at least 0.9, where 1 is the maximum; inconclusive = response in the unintended direction; inactive = score below 0.9.

human Phosphatase and Tensin Homolog (PTEN), PTEN (gene 5728), sequence (P60484 whole entry, looked up): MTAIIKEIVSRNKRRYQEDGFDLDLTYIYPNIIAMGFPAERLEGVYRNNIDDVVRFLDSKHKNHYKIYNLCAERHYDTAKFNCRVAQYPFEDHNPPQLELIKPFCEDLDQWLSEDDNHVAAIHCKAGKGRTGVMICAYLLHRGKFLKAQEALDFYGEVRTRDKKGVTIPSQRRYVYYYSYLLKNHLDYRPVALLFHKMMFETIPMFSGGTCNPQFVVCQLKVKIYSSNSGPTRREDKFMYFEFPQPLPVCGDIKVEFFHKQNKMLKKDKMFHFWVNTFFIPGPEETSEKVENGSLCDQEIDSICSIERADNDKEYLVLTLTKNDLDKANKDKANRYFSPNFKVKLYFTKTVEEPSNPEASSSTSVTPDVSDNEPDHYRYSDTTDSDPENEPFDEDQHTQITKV
rat Monoamine Oxidase, MAO-B, Central (MAOBC), Maob (gene 25750), sequence (P19643 whole entry, looked up): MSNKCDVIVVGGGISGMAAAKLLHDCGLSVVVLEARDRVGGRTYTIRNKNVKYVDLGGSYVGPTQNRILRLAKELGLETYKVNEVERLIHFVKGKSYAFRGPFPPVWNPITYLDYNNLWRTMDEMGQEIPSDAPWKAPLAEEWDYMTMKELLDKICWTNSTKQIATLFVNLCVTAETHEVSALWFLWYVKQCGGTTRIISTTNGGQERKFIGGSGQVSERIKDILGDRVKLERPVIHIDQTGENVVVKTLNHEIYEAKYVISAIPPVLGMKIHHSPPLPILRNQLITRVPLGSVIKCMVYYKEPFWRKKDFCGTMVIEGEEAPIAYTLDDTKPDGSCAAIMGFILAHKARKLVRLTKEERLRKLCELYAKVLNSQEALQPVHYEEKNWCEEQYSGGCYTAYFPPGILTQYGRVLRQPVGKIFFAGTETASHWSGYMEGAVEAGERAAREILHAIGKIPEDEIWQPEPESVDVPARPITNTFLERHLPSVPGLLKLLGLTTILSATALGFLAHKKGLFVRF
Norway rat Vesicular Monoamine Transporter (VMAT2), neurotransmitter transporter, Slc18a2 (gene 25549), sequence (Q01827 whole entry, looked up): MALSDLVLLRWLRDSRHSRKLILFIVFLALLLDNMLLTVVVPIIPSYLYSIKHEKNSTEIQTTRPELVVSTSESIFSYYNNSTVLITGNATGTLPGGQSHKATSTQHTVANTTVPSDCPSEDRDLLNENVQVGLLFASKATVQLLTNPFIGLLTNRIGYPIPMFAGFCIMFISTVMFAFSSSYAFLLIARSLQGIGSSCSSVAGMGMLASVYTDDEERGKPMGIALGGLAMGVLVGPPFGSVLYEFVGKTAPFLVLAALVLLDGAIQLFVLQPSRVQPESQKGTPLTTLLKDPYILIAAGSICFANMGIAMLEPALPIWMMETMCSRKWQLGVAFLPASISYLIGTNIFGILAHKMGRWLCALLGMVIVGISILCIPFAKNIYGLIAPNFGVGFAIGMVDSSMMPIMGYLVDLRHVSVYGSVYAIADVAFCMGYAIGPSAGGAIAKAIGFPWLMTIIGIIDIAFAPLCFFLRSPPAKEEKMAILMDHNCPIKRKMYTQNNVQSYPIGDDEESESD
human Matrix Metalloproteinase-1 (MMP1), MMP1 (gene 4312), sequence (P03956 whole entry, looked up): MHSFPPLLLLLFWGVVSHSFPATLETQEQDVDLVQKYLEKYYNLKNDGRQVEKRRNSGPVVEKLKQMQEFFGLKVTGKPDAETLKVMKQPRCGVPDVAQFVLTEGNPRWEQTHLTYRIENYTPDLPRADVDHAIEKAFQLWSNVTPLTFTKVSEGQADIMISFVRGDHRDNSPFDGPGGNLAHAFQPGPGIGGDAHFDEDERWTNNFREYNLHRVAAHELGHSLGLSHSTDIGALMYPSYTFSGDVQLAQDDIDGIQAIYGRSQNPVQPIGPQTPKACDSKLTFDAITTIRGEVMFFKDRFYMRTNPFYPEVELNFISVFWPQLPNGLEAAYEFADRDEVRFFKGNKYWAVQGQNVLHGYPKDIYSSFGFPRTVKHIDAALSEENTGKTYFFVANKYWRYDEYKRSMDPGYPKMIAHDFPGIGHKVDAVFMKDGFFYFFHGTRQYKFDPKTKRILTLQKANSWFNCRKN

The target in one assay is human Fibroblast Growth Factor Receptor 1 (FGFR1), FGFR1 (gene 2260) (UniProt P11362). Description: NVS_ENZ_hFGFR1: NovaScreen (NVS) Enzymatic Assay for human Fibroblast Growth Factor Receptor 1 (FGFR1) (AID 2283159).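 Note: hits lower the signal so potencies describe inhibitors of the kinase.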 In outline: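 Cell-free recombinant kinase with fluorescent substrate, product separated by electrophoretic mobility shift; read 1 hour after dosing, loss of signal relative to DMSO. Initial screen in duplicate at 25 uM, actives followed in concentration series.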
human Fibroblast Growth Factor Receptor 1 (FGFR1), FGFR1 (gene 2260), sequence (P11362 whole entry, looked up): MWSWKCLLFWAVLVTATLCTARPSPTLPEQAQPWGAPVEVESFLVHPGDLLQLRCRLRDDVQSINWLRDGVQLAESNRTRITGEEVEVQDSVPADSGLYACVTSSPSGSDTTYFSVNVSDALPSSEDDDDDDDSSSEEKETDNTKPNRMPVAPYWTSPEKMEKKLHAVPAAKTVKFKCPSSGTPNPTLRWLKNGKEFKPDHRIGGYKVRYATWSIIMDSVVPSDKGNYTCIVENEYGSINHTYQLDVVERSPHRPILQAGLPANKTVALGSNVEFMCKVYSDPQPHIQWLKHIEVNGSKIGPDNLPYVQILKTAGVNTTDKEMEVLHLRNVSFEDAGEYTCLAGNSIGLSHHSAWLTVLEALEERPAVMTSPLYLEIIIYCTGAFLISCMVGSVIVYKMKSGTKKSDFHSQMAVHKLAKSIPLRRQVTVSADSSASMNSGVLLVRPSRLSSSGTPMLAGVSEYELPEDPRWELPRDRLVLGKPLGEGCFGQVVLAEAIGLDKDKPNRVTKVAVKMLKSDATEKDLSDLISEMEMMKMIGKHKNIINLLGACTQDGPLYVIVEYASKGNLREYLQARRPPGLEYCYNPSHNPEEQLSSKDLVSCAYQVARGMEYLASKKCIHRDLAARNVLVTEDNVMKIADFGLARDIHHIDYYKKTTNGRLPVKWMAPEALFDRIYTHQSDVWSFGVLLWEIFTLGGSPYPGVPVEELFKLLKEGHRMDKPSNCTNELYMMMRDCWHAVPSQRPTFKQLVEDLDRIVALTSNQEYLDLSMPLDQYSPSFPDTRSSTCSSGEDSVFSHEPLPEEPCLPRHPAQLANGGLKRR
As to `S=C([S-])NCCNC(=S)[S-].[Mn+2]`, the AC50 is 19.1 µM (active). Turning to `Oc1ccc(C(c2ccc(O)cc2)C(Cl)(Cl)Cl)cc1`, the AC50 is 33.1 µM (active). `S=C(S)NCCNC(=S)S.[Mn+2].[S-]C([S-])=NCCN=C([S-])[S-].[Zn+2]`: the AC50 is 9.75 µM (active) and 926 nM (active) and 5.66 µM (active).

A further assay deals with human Matrix Metalloproteinase-1 (MMP1), MMP1 (gene 4312) (UniProt P03956). Kind of assay: NVS_ENZ_hMMP1: NovaScreen (NVS) Enzymatic Assay for human Matrix Metalloproteinase-1 (MMP1) (AID 2283181). The method, boiled down:
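Cell-free fluorescent substrate assay of human MMP1, read after 1 h. A single 25 uM duplicate screen was followed by concentration series to a maximum of 50 uM for actives meeting threshold; inhibition analysed against DMSO baseline.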
Regarding `C=CCOC(Cn1ccnc1)c1ccc(Cl)cc1Cl` (stereo unspecified), the AC50 is 14 µM (active).

Take `S=C(S)NCCNC(=S)S.[Mn+2].[S-]C([S-])=NCCN=C([S-])[S-].[Zn+2]`: the compound was called inactive. Still for that read-out and setting: under `CC(=O)O[C@]1(C(C)=O)CC[C@H]2[C@@H]3C=C(Cl)C4=CC(=O)[C@@H]5C[C@@H]5[C@]4(C)[C@H]3CC[C@@]21C` stands “inactive”.

A further assay has as its target human Phosphatase and Tensin Homolog (PTEN), PTEN (gene 5728) (UniProt P60484). Description: NVS_ENZ_hPTEN: NovaScreen (NVS) Enzymatic Assay for human Phosphatase and Tensin Homolog (PTEN) (AID 2283203). In outline:
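Loss of fluorescent product signal after mobility-shift separation reports PTEN activity, recombinant human enzyme, 1 h after compound addition. Single 25 uM duplicate screen, then concentration-response on actives; DMSO baseline.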
For the compound `S=C([S-])NCCNC(=S)[S-].[Mn+2]`, the AC50 is 933 nM (active). Turning to `CSC(=O)c1cccc2nnsc12`, the call was inactive. On to `S=C(S)NCCNC(=S)S.[Mn+2].[S-]C([S-])=NCCN=C([S-])[S-].[Zn+2]`, for which the AC50 is 3.14 µM (active) and 80.5 nM (active) and 274 nM (active).

For another assay, the target named is rat Monoamine Oxidase, MAO-B, Central (MAOBC), Maob (gene 25750) (UniProt P19643). Description: NVS_ENZ_rMAOBC: NovaScreen (NVS) Enzymatic Assay for rat Monoamine Oxidase, MAO-B, Central (MAOBC) (AID 2283238). In outline:
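Actives from a duplicate 25 uM screen went on to singleton concentration-response with a 50 uM maximum. Enzyme source was rat brain tissue MAO-B, assayed cell-free. Radiolabelled product was counted by scintillation 1.17 h post-dose, with signal loss relative to DMSO.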
For the compound `Oc1ccc(C(c2ccc(O)cc2)C(Cl)(Cl)Cl)cc1`, the outcome was inactive. The same measure, in the same setting: under `CCCCC(CC)CN1C(=O)C2C3C=CC(C3)C2C1=O` (stereo unspecified) stands “inactive”. Regarding `CSC(=O)c1cccc2nnsc12`, the AC50 is 25 µM (active).

A further assay concerns rat Monoamine Oxidase, MAO-A, Central (MAOAC), gene 29253. Kind of assay: NVS_ENZ_rMAOAC: NovaScreen (NVS) Enzymatic Assay for rat Monoamine Oxidase, MAO-A, Central (MAOAC) (AID 2283243).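 Note: potency refers to inhibition seen as signal drop below DMSO baseline.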 The method, boiled down:
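Enzyme from rat brain, cell-free radiodetection format. Counts taken at 1.5 h; activity fitted against DMSO baseline, loss of signal marking inhibition. Confirmatory concentration series followed the 25 uM duplicate screen.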
Regarding `CC(=O)[C@H]1CC[C@H]2[C@@H]3CCC4=CC(=O)CC[C@]4(C)[C@H]3CC[C@]12C`, the result was inactive. On the same count and under the same terms, under `Oc1ccc(C(c2ccc(O)cc2)C(Cl)(Cl)Cl)cc1` stands “inactive”. Regarding `CSC(=O)c1cccc2nnsc12`, the AC50 is 28.2 µM (active).

The next assay has as its target Norway rat Vesicular Monoamine Transporter (VMAT2), neurotransmitter transporter, Slc18a2 (gene 25549) (UniProt Q01827). Description: NVS_TR_rVMAT2: NovaScreen (NVS) Transporter Assay for Norway rat Vesicular Monoamine Transporter (VMAT2), neurotransmitter transporter (AID 2283376).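 Note: actives lower the bound radioligand signal below the DMSO level.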 In outline: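 Using rat forebrain membranes, specific radioligand binding to VMAT2 was measured by filtration and scintillation counting after 1 hour. Chemicals screened at 25 uM in duplicate, actives retested in concentration series, DMSO baseline.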
Take `C=CCOC(Cn1ccnc1)c1ccc(Cl)cc1Cl` (stereo unspecified): the AC50 was 12 µM (active). As for `Oc1ccc(C(c2ccc(O)cc2)C(Cl)(Cl)Cl)cc1`, the AC50 was 7.63 µM (active). For the compound `CCCCC(CC)COC(=O)c1ccccc1C(=O)O` (stereo unspecified), the outcome was inactive. On the same count and under the same terms, under `O=[N+]([O-])c1ccccc1Cl` stands “inactive”.

Test system in the next assay: not listed separately
Description: ATG_M_32_XSP2: Attagene TRANS-FACTORIAL Multi-Species (XSP2) HepG2 Assay for M19 Transcription Factor (Internal Marker) (AID 2283826). The method, boiled down: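 Total RNA is taken from compound-treated HepG2 cells after 24 h and reverse-transcribed; reporter cDNA is PCR-amplified, end-labelled with 6-FAM, digested with HpaI for 2h at 37 C and sized by capillary electrophoresis. Activity is fitted in the positive direction against DMSO.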
Turning to `C=CCOC(Cn1ccnc1)c1ccc(Cl)cc1Cl` (stereo unspecified), the call was inactive. On the same count and under the same terms, as for `Oc1ccc(C(c2ccc(O)cc2)C(Cl)(Cl)Cl)cc1`, the entry is “inactive”. Take `CCCCC(CC)CN1C(=O)C2C3C=CC(C3)C2C1=O` (stereo unspecified): the AC50 is 174 µM (active).

Test system in a further assay: not listed separately
Kind of assay: CCTE_Harrill_HTTr_Apoptosis_PRF_DMEM_12hr: (Pilot) CCTE's 12-hour Apoptosis Assessment for the High-Throughput Transcriptomics (HTTr) Platform, in MCF-7 cells cultured in phenol red-free DMEM + 10% charcoal-stripped fetal bovine serum, Harrill Lab (AID 2283985; active = hit-call score of the fitted dose curve at least 0.9, where 1 is the maximum; inactive = score below 0.9). In outline: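 Caspase-3/7 activity by CellEvent Green high content imaging after 12 h compound exposure (eight concentrations) in MCF-7 grown in phenol red-free DMEM plus 10% charcoal-stripped serum; DMSO as baseline.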
Turning to `S=C([S-])NCCNC(=S)[S-].[Mn+2]`, the outcome was inactive. The same measure, in the same setting: as for `C=CCOC(Cn1ccnc1)c1ccc(Cl)cc1Cl` (stereo unspecified), the entry is “inactive”; as for `CC(=O)O[C@]1(C(C)=O)CC[C@H]2[C@@H]3C=C(Cl)C4=CC(=O)[C@@H]5C[C@@H]5[C@]4(C)[C@H]3CC[C@@]21C`, “inactive”.

Test system in another assay: not listed separately
Kind of assay: Tanguay_ZF_120hpf_MUSC: Oregon State University Tanguay Lab 120 Hour Post-fertilization zebrafish Assay for Muscle Malformation (AID 2284401; active = hit-call score of the fitted dose curve at least 0.9, where 1 is the maximum; inactive = score below 0.9). In outline: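 Scored as a binary brightfield endpoint at 120 hpf, fitted versus DMSO. Single dechorionated wild-type (Tropical 5D) zebrafish embryos per well, statically exposed at 28C from 6 hpf onward with final DMSO 0.64%.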
For the compound `O=C(O)C(F)(F)C(F)(F)C(F)(F)OC(F)(C(F)(F)F)C(F)(F)F`, the compound was called inactive. On the same count and under the same terms, under `NC(=O)C(F)(F)C(F)(F)C(F)(F)C(F)(F)C(F)(F)C(F)(F)C(F)(F)F` stands “inactive”.

`FC(F)(F)C(F)(F)C(F)(F)C(F)(F)C(F)(F)C(F)(F)C(F)(F)Br`: the compound was called inactive. In the case of `FC(F)(F)C(F)(F)C(F)(F)C(F)(F)C(F)(F)CCI`, the call was inactive. On the same count and under the same terms, as for `O=S(=O)(OCC(F)F)C(F)(F)F`, the entry is “inactive”; as for `C=C(C)C(=O)OCC(F)(F)C(F)(F)C(F)(F)F`, “inactive”. The same measure, in the same setting: under `OCC(F)(F)C(F)(F)C(F)(F)C(F)(F)C(F)(F)C(F)(F)F` stands “inactive”; under `FC(F)(F)C(F)(F)C(F)(F)C(F)(F)C(F)(F)C(F)(F)C(F)(F)C(F)(F)CCS`, “inactive”. As to `O=C(O)C(F)(F)C(F)(F)C(F)(F)C(F)(F)F`, the result was inactive. On to `OCCC(F)(F)C(F)(F)C(F)(F)C(F)(F)F`, for which the result was inactive. In the case of `OCC(F)(F)C(F)(F)C(F)(F)C(F)F`, the call was inactive.

Take `C=CC(=O)OCC(F)(F)C(F)(F)C(F)(F)C(F)(F)COC(=O)C=C`: the compound was classed as inactive. The same measure, in the same setting: under `CCO[Si](CCC(F)(F)C(F)(F)C(F)(F)C(F)(F)C(F)(F)C(F)(F)F)(OCC)OCC` stands “inactive”; under `FC(F)(F)C(F)(F)CNCC(F)(F)C(F)(F)F`, “inactive”; under `OCCCC(F)(F)C(F)(F)C(F)(F)F`, “inactive”.

With `O=S(=O)(O)C(F)(F)C(F)(F)C(F)(F)C(F)(F)C(F)(F)C(F)(F)C(F)(F)F`, the call was inactive. As for `CCCCCCCCC(F)(F)C(F)(F)C(F)(F)C(F)(F)C(F)(F)C(F)(F)F`, the outcome was inactive. Consider `OCC(F)(F)C(F)(F)C(F)(F)C(F)(F)C(F)(F)C(F)F`, for which the compound was classed as inactive.

For `NC(=O)C(F)(F)C(F)(F)C(F)(F)C(F)F`, the compound was called inactive. Same read-out and setting: as for `OCC(F)(F)C(F)(F)C(F)(F)CO`, the entry is “inactive”. `C=CC(F)(F)C(F)(F)C(F)(F)C(F)(F)C(F)(F)C(F)(F)C(F)(F)C(F)(F)F`: the outcome was inactive.
